In all, about 68,000 sequences were measured (“fluorescence intensity (a.u.)”: median about 9,100, highest 2% from about 16,000 on). This excerpt belongs to a sample that is enriched for the highest values.

In PMC7819943, “Rice protein-binding microarrays: a tool to detect cis-acting elements near promoter regions in rice” one finds binding signal data, which are given here for 44 sequences.

The test deals with OsWRKY34 (Oryza sativa, UniProt Q0JBA9 1-250). Nature of the test: protein-binding microarray (RPBM); PBS, 2% BSA, 51.3 ng/ul salmon testes DNA, 50 uM zinc acetate, 200 nM TF, 25 C, 1 h; high values mean tight binding. To be noted: protein: recombinant; tags: N-terminal polyhistidine and DsRed monomer fusion (pET32a); label: CyDye5-dUTP incorporated in the synthesized complementary strand; 3' TTTTT single-stranded linker to array surface; dsDNA, one strand shown. In outline: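 The binding signal is fluorescence intensity per feature, in arbitrary units, read on an Axon 4000B scanner. Polyhistidine- and DsRed-tagged transcription factors (N-terminal fusions) from E. coli BL21-CodonPlus were purified on Ni–NTA and applied at 200 nM for 1 h at 25 °C to a double-stranded, BSA-blocked custom Agilent array in buffer with 50 µM zinc acetate.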
Chain of OsWRKY34 (Q0JBA9 entry or part of it): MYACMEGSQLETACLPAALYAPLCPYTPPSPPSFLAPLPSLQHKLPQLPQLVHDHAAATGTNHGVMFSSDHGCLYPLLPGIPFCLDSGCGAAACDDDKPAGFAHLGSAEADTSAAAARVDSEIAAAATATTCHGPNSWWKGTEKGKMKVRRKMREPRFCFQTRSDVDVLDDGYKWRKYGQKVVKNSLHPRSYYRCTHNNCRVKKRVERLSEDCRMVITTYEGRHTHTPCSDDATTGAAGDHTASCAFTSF
Consider “CCCATCACCACTCTGCCCACATCCCGGCGTCGCTTCGTGTCGGAGTCACCTAGTGCAG”, for which the binding signal was 9120 fluorescence intensity (a.u.). As for “CCCAGATTCGCCCCGCACCGCACCGCCCTTGGCTCGCCCCCGGAGTCACCTAGTGCAG”, the figure is 8340 fluorescence intensity (a.u.); as for “TTCGTCTCCGTTTCGTCTTCTTCTTCTTCTTCTTCTTCGGCGGAGTCACCTAGTGCAG”, 8790 fluorescence intensity (a.u.).

Turning to “TGGTTTTATGTGTGAGTTGGGGTAGTGGCGTTGGTAGGTTCGGAGTCACCTAGTGCAG”, the binding signal is 11700 fluorescence intensity (a.u.).

“CGTTGACTTTTTAAAATATATTTGACCGTTCGTCTTATTCCGGAGTCACCTAGTGCAG”: the binding signal is 24100 fluorescence intensity (a.u.). For “TCAGTGTTGAGTAGGGTTGGCAGGCGAGCACGCAGTAATGCGGAGTCACCTAGTGCAG”, the binding signal was 8190 fluorescence intensity (a.u.). For “CTTTCATATATGTGTGTGCTATGATTTGTTTTCTTCCTCACGGAGTCACCTAGTGCAG” the value was 11900 fluorescence intensity (a.u.); for “GTTGCATTTGCCGCTGCGACACGGACCCCGCCTTAATAACCGGAGTCACCTAGTGCAG”, 9020 fluorescence intensity (a.u.); for “GGCATCCTACACTCTAGCTAGCCCACAGTCCGCTGCCGGCCGGAGTCACCTAGTGCAG”, 8790 fluorescence intensity (a.u.). For “AGCCTGGAAGCCCATTCAGCGGCGGGGTTGGGGCGGCAGGCGGAGTCACCTAGTGCAG” the value was 10200 fluorescence intensity (a.u.); for “CAGCGGGCCCAGCAAGTCAGCCTCACATCTTCTTCTTCATCGGAGTCACCTAGTGCAG”, 8340 fluorescence intensity (a.u.). For “TCTTGCGACGATCGTGTGGGGTGGGTTCGTGTGCTCTCTCCGGAGTCACCTAGTGCAG” the value was 19500 fluorescence intensity (a.u.). In the case of “GCTCGCCGCGTGCTCTCGTCATCCATCCGACCCACGCCCGCGGAGTCACCTAGTGCAG”, the binding signal was 11000 fluorescence intensity (a.u.). As for “AGCACATATTTGACCGTTCGTCTTATTCAAAAACTTTTATCGGAGTCACCTAGTGCAG”, the figure is 8540 fluorescence intensity (a.u.); as for “AGACGAATGGTCAAACACGTATTAAAAAGTCAACGGTGTCCGGAGTCACCTAGTGCAG”, 19700 fluorescence intensity (a.u.); as for “ACCTCGTACCTCGCCGCTGTTCCGTTCCGTGCTCTGTGTCCGGAGTCACCTAGTGCAG”, 18700 fluorescence intensity (a.u.).

Consider “CCCGCTCGCTCTCGTGCTGTCCGCCGACCTCAGCTCGCTCCGGAGTCACCTAGTGCAG”, for which the binding signal is 10000 fluorescence intensity (a.u.). For “TTGACTTTTTCTCACATGTTTGACCATTCGTCTTATTCAACGGAGTCACCTAGTGCAG” the value was 15400 fluorescence intensity (a.u.). Turning to “GGAGGAGAGCTTGGTGGTGCGCTGATCGGCGGATGCGGGGCGGAGTCACCTAGTGCAG”, the binding signal was 8490 fluorescence intensity (a.u.). In the case of “GCCCTTTTCACGGTTTTTCCTGATCTTTCTGGGCTTTCTCCGGAGTCACCTAGTGCAG”, the binding signal was 18800 fluorescence intensity (a.u.). For “CTTCCTCCGTTTCACAATGTAAGTCGTTCTAGCATTTTTCCGGAGTCACCTAGTGCAG” the value was 8110 fluorescence intensity (a.u.); for “CGCCTTCGCCTCCGGCCCCTTATATGGCGTGGCGGGGAGGCGGAGTCACCTAGTGCAG”, 8930 fluorescence intensity (a.u.); for “CACACACACTCCACTACTCCACTGCACTGCAGTCTCTCTCCGGAGTCACCTAGTGCAG”, 10100 fluorescence intensity (a.u.). As for “GCGAGTGAGGAGGGGCGGCGCGCGGTGGCCGGCGGGTGAGCGGAGTCACCTAGTGCAG”, the figure is 8070 fluorescence intensity (a.u.); as for “TGTGCTGTGTGGTGTACTGGTGTGTGGGCTTAATAATTGTCGGAGTCACCTAGTGCAG”, 14200 fluorescence intensity (a.u.); as for “CTGGTTGGTAGGTACTTGCTTGATTAGATTGGGTTTGGTTCGGAGTCACCTAGTGCAG”, 11500 fluorescence intensity (a.u.).

Consider “GGTGGGAGCACGATGCGGGACGTGGGGTGGGATCGGAAGCCGGAGTCACCTAGTGCAG”, for which the binding signal is 8590 fluorescence intensity (a.u.).

Regarding “CTTTCTTTCTTTCTTTCTTCTTTTTTTTCTTTTTTTTTTGCGGAGTCACCTAGTGCAG”, the binding signal was 8640 fluorescence intensity (a.u.). Regarding “AGGCGAGCGAGACGGCGGCGGGCGGGCGGGGCGGGCGACGCGGAGTCACCTAGTGCAG”, the binding signal was 14800 fluorescence intensity (a.u.). As for “ATCACCAGTTGCCATTCTGTCACCTCAACTTAGAACATACCGGAGTCACCTAGTGCAG”, the figure is 8290 fluorescence intensity (a.u.); as for “GATTGTAGTTTGTATATGCTGCCCATTTCTGTTGTTCTTTCGGAGTCACCTAGTGCAG”, 18900 fluorescence intensity (a.u.); as for “GTGTATTCTACTTAGTAATTTACTTGGCTTGAATTTTTTTCGGAGTCACCTAGTGCAG”, 28900 fluorescence intensity (a.u.). As for “ACGAACCTAAGCACTTCCAAATCAAATCAATCAAAGCTCTCGGAGTCACCTAGTGCAG”, the binding signal is 56100 fluorescence intensity (a.u.). For “AACTCTAATTTACTGTTGGTTGGTGCAATATCAGATGGATCGGAGTCACCTAGTGCAG” the value was 8900 fluorescence intensity (a.u.); for “CGCTACCGGGTTGACTTTTTCCTATCCGTTTCTGGTCCGGCGGAGTCACCTAGTGCAG”, 22800 fluorescence intensity (a.u.); for “CGGTTCTTGTCGTAGAAAGCTCCGTGTTATCGTTTATATTCGGAGTCACCTAGTGCAG”, 8090 fluorescence intensity (a.u.). Regarding “TGTTTTGGCTTTGGTCCCTTGCTTTTCTTTGGAGGTTGGACGGAGTCACCTAGTGCAG”, the binding signal is 10400 fluorescence intensity (a.u.).

“CTCTCTCTCTCTCTCTCTCTCTGCTGTTTTCTGTATCTGACGGAGTCACCTAGTGCAG”: the binding signal is 10100 fluorescence intensity (a.u.). Regarding “GCCTTTTTAACTTGTGCGACCGGTGTTCCGGGATTTTGGGCGGAGTCACCTAGTGCAG”, the binding signal was 10900 fluorescence intensity (a.u.). Take “TACTCAATGTCTAATGGGGTGTTTGGATGGGACTAATTTTCGGAGTCACCTAGTGCAG”: the binding signal is 13000 fluorescence intensity (a.u.).

In the case of “AACCAAACAACCGTTGTCTTGGCACAGCTGTCGCAACCTGCGGAGTCACCTAGTGCAG”, the binding signal is 8200 fluorescence intensity (a.u.). As for “TCTCACTCTCGAGCCATCGTCTTCAGCTCGCTCATTACTGCGGAGTCACCTAGTGCAG”, the figure is 9030 fluorescence intensity (a.u.); as for “ACTTGATTTACGAACAGACATTTTTTATTTTTCTACACCACGGAGTCACCTAGTGCAG”, 9230 fluorescence intensity (a.u.); as for “GGGGATTTTTGTACGCTCACGGCATTTTTTTTGTCAGCGACGGAGTCACCTAGTGCAG”, 17500 fluorescence intensity (a.u.).
